Experiment [1] is described as follows: ATG_CRE_CIS: Attagene CIS-FACTORIAL HepG2 Assay for human cAMP Responsive Element (CRE) binding protein 3 (AID 2282926). Particulars: HepG2 CRE cis-reporter, Attagene multiplexed mRNA; actives raise or lower the signal. An outline of the steps:
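We dosed HepG2 cells bearing multiple cis-promoter reporter units for 24 h and measured reporter mRNA by RT-PCR with capillary electrophoresis detection. Bidirectional concentration-response fitting used DMSO as negative control.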

In experiment [2] the target is CCAAT/enhancer-binding protein beta (Homo sapiens) (UniProt P17676). In words: ATG_C_EBP_CIS: Attagene CIS-FACTORIAL HepG2 Assay for human CCAAT/Enhancer Binding Protein (C/EBP) beta (AID 2282927). The following applies: HepG2 Attagene cis-factorial transcription factor reporter; actives raise or lower the signal. An outline of the steps:
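RT-PCR/capillary electrophoresis fluorescence of reporter mRNA, 24 h post-dose, in HepG2 cells carrying transfected cis-promoter reporter units. Bidirectional curve fitting against DMSO baseline captures gain or loss of signal.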

Experiment [3] can be described thus: ATG_CMV_CIS: Attagene CIS-FACTORIAL HepG2 Assay for human CMV (Internal Marker) (AID 2282928).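 Further: endpoint acts as a background internal control marker rather than a target.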 The following applies: HepG2 CMV promoter reporter, transcription factor profiling; actives raise or lower the signal. An outline of the steps:
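Cell system: HepG2, transiently transfected multiple reporter units under cis promoters. Exposure: 24 h. Detection: RT-PCR, FAM labeling, HpaI digestion, capillary electrophoresis. Analysis: bidirectional, DMSO baseline.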

Experiment [4] in a line: ATG_DR4_LXR_CIS: Attagene CIS-FACTORIAL HepG2 Assay for human Liver X Receptor (LXR), DR4 submotif (AID 2282929). The following applies: HepG2 Attagene DR4 cis-reporter, mRNA transcription; actives raise or lower the signal. An outline of the steps: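 Readout: reporter transcript fluorescence after RT-PCR and capillary electrophoresis, fitted bidirectionally against DMSO controls. Human HepG2 liver cells carried transiently transfected multiplexed reporter constructs; endogenous transcription factor activity measured 24 h post-dosing.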

The target of experiment [5] is Aryl hydrocarbon receptor (Homo sapiens) (UniProt P35869). In words: ATG_Ahr_CIS: Attagene CIS-FACTORIAL HepG2 Assay for human Aryl Hydrocarbon Receptor (Ahr) (AID 2282930). The following applies: HepG2 AhR cis-factorial reporter transcription; actives raise or lower the signal. An outline of the steps: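 HepG2 cells transiently transfected with cis-element-driven multiplexed reporter transcription units; endogenous transcription factor activity measured as reporter mRNA 24 h after dosing. RT-PCR, 6-FAM labelling, HpaI digestion, capillary electrophoresis; bidirectional fitting versus DMSO baseline.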
Chain of Aryl hydrocarbon receptor (Homo sapiens) (P35869 whole entry, looked up): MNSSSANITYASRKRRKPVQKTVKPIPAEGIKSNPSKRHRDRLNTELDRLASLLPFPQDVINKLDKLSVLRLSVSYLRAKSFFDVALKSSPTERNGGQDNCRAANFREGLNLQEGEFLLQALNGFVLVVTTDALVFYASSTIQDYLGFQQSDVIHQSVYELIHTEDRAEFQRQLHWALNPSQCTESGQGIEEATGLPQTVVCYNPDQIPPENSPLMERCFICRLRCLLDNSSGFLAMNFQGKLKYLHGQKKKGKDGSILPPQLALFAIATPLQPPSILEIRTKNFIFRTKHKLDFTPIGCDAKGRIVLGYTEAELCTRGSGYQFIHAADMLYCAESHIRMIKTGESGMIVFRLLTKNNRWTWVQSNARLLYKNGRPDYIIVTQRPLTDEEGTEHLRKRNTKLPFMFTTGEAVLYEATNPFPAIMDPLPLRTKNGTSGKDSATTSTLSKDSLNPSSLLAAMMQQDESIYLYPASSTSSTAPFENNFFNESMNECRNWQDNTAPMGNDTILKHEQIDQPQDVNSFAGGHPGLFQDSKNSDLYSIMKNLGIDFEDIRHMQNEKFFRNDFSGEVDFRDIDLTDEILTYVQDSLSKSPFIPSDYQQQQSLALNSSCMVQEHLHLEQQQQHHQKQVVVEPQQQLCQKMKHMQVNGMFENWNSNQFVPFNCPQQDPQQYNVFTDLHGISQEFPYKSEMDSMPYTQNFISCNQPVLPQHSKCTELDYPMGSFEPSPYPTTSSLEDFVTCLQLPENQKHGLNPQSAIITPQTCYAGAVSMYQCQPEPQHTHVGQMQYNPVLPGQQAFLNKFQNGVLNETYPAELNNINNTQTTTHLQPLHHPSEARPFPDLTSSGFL

A short description of experiment [6]: ATG_AP_1_CIS: Attagene CIS-FACTORIAL HepG2 Assay for human Activator Protein 1 (AP-1) (AID 2282931). The following applies: HepG2 Attagene cis-factorial AP-1 reporter mRNA; actives raise or lower the signal. In a few lines:
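Reporter transcripts were measured 24 h after dosing by RT-PCR and capillary electrophoresis of fluorescent fragments. Cells: HepG2 carrying transfected cis-regulated reporter constructs reading endogenous factor activity. Gain or loss fitted against DMSO.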

Experiment [7] is described as follows: ATG_AP_2_CIS: Attagene CIS-FACTORIAL HepG2 Assay for human Activator Protein 2 (AP-2) (AID 2282932). Particulars: HepG2 AP-2 cis-reporter, Attagene transcription factor profiling; actives raise or lower the signal. An outline of the steps: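 Bidirectional curve fitting against DMSO was applied to reporter mRNA signals from HepG2 cells 24 h after dosing. Cis-promoter reporter units, transiently transfected, were read by RT-PCR plus capillary electrophoresis.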

Experiment [8] in a line: ATG_BRE_CIS: Attagene CIS-FACTORIAL HepG2 Assay for human Bone Morphogenetic Protein (BMP) Response Element (BRE) (AID 2282933). Particulars: HepG2 BMP response element reporter, Attagene transcription factor profiling; actives raise or lower the signal. In a few lines:
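Multiplexed cis-reporter assay, HepG2, 24 h exposure. mRNA from reporter units quantified via RT-PCR/CE; DMSO baseline; bidirectional curve fit.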

The target in experiment [9] is Retinoic acid receptor alpha (Homo sapiens) (UniProt P10276). The experiment can be described thus: ATG_DR5_RAR_CIS: Attagene CIS-FACTORIAL HepG2 Assay for human Retinoic Acid Receptor Alpha (RARE), DR5 submotif (AID 2282934).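 On AC50: reporter responds to endogenous RAR alpha beta and gamma in HepG2 not RARA alone.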 The following applies: HepG2 Attagene cis-factorial RARE DR5 reporter, mRNA; actives raise or lower the signal. An outline of the steps: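 HepG2 cells transiently transfected with multiplexed reporter units under cis (DR5 RARE) promoters, so endogenous transcription factor activity is measured. After 24 h compound exposure, reporter mRNA is quantified by RT-PCR with fluorescent labelling and capillary electrophoresis; bidirectional fitting versus DMSO.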
Chain of Retinoic acid receptor alpha (Homo sapiens) (P10276 whole entry, looked up): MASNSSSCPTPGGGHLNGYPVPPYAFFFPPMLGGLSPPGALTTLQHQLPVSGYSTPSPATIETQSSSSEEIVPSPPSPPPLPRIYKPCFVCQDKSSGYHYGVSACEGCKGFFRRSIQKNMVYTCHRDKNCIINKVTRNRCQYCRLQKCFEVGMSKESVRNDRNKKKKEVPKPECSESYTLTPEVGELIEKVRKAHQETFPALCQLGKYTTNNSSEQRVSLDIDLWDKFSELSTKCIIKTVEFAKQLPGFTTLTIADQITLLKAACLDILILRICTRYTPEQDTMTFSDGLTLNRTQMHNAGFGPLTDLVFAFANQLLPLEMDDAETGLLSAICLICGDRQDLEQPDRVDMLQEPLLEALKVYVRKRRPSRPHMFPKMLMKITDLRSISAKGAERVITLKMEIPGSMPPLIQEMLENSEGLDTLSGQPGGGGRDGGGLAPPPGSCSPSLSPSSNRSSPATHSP

For experiment [10], the target named is Transcription factor E2F1 (Homo sapiens) (UniProt Q01094). The experiment can be described thus: ATG_E2F_CIS: Attagene CIS-FACTORIAL HepG2 Assay for human E2F Transcription Factor 1 (AID 2282935). Particulars: HepG2 Attagene cis-reporter, E2F reporter RNA transcripts; actives raise or lower the signal. In a few lines:
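Multiplexed cis-reporter assay: HepG2, transient transfection, 24 h dosing, mRNA quantitation by labeled RT-PCR and CE.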

Activity calls are given as the source filed them. How the source made its calls: active means hit-call score of the fitted dose curve at least 0.9, where 1 is the maximum; inactive means score below 0.9.

Chain of Transcription factor E2F1 (Homo sapiens) (Q01094 whole entry, looked up): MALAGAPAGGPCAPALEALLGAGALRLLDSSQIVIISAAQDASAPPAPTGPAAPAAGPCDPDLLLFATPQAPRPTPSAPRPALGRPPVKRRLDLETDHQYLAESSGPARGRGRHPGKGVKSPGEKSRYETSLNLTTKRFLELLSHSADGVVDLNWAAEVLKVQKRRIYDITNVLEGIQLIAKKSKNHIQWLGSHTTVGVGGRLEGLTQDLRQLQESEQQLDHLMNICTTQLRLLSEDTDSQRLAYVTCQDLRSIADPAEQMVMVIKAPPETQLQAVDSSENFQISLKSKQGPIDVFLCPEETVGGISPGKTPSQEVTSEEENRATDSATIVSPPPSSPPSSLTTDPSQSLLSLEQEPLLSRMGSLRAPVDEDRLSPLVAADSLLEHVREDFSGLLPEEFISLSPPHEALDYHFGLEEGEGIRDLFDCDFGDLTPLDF
Chain of CCAAT/enhancer-binding protein beta (Homo sapiens) (P17676 whole entry, looked up): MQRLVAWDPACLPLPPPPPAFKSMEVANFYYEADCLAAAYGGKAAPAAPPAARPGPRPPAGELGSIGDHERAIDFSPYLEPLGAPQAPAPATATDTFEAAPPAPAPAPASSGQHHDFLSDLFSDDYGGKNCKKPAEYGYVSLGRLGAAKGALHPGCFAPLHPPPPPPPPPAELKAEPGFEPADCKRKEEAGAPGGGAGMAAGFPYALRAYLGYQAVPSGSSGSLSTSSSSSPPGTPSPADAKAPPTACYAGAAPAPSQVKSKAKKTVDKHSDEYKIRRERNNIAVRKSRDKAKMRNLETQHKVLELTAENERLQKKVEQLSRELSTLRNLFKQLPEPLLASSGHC

The term AC50 denotes the midpoint of the concentration-response curve, whichever way the signal moves. `COc1ccc(-n2nc(C(F)F)cc2-c2ccc(S(C)=O)cc2)cc1` (stereo not drawn): the result in [1], in experiment [2], in [4], in [5], in experiment [6] and in [7] was inactive. Further, the molecule was classed as inactive in experiment [8], in [9] and in experiment [10]. In [3], the AC50 is 5.24 µM (active).

Take `O=C(O)c1cccc(Oc2ccccc2)c1`: the molecule was classed as inactive in experiment [1], in experiment [2], in experiment [3], in experiment [4], in [5] and in [6]. The call in experiment [7], in experiment [8], in experiment [9] and in [10] was inactive.

In the case of `CCn1nc(Cc2ccccc2)cc1C1CCN(C[C@H]2C[C@H](N(C)[C@@H](C(=O)O)C(C)C)C[C@@H]2c2cccc(F)c2)CC1`, the molecule was classed as inactive in experiment [1], in experiment [2], in experiment [3], in experiment [5], in experiment [6] and in experiment [7]. Besides, the call in [8], in experiment [9] and in experiment [10] was inactive. In addition, in experiment [4], the AC50 is 100 µM (active).

Turning to `NC(=O)NO`, the outcome in experiment [1], in experiment [2], in experiment [3], in experiment [4], in experiment [6] and in experiment [7] was inactive. The result in experiment [8], in [9] and in experiment [10] was inactive. The AC50 in [5] was 100 µM (active).

`O=C(CCCCCCCCc1cccnc1)N1CCC(C=C(c2ccccc2)c2ccccc2)CC1`: the concentration at half-maximal activity (AC50) in experiment [1] was 14.5 µM (active); in [2], 9.03 µM (active); in experiment [3], 14 µM (active); in [4] it was 14.4 µM (active); in experiment [5], 0.874 µM (active); in [6], 9.05 µM (active). Also, the values for the AC50 in experiment [7], in experiment [8] and in experiment [9] were 56.3 µM (active), 3.07 µM (active) and 1.66 µM (active), respectively. Further, the result in experiment [10] was inactive.

Consider `C1N2CN3CN1CN(C2)C3`, for which the molecule was called inactive in experiment [1], in experiment [2], in experiment [3], in [4], in experiment [5] and in [6]. The molecule was classed as inactive in experiment [7], in experiment [8], in [9] and in experiment [10].

Regarding `O=C(O)c1cc(N=Nc2ccc(S(=O)(=O)Nc3ccccn3)cc2)ccc1O`, the molecule was classed as inactive in [1], in experiment [2], in experiment [3], in [4], in experiment [5] and in experiment [6]. For the same molecule, the molecule was classed as inactive in experiment [7], in [8], in [9] and in experiment [10].

`CCCC(=O)OCC`: the result in [1], in [2], in experiment [3], in experiment [4], in [5] and in [6] was inactive. In addition, the call in [7], in experiment [8], in experiment [9] and in experiment [10] was inactive.

In the case of `O=P(OC(CCl)CCl)(OC(CCl)CCl)OC(CCl)CCl`, the AC50 in experiment [1] was 72.3 µM (active); in experiment [3], 100 µM (active); in [8], 70.4 µM (active). In addition, the outcome in experiment [2], in [4], in experiment [5], in [6], in [7] and in experiment [9] was inactive. Further, the molecule was classed as inactive in experiment [10].

Regarding `Cn1cnc([N+](=O)[O-])c1Sc1ncnc2nc[nH]c12`, the result in experiment [2], in experiment [4], in experiment [5], in experiment [7], in experiment [8] and in [9] was inactive. The outcome in experiment [10] was inactive. Also, the results for the AC50 in experiment [3] and in experiment [6] were 35.3 µM (active) and 28.1 µM (active), respectively.

On to `O=C(O)CC(O)C(=O)O` (stereo not drawn), for which the outcome in [2], in experiment [3], in [4], in experiment [5], in experiment [6] and in experiment [7] was inactive. Further, the molecule was called inactive in [8], in experiment [9] and in [10].

In the case of `CC1(C)C(=O)N(Br)C(=O)N1Br`, the outcome in [1], in [2], in experiment [3], in experiment [4], in experiment [6] and in experiment [7] was inactive. The result in experiment [8], in experiment [9] and in experiment [10] was inactive. In experiment [5], the AC50 is 68.5 µM (active).

As to `COc1ccc2sc(C(=O)Nc3nnn[nH]3)c(OC(C)C)c2c1`, the molecule was classed as inactive in experiment [1], in [2], in experiment [5], in experiment [7] and in experiment [10]. Besides, the AC50 was 26.9 µM (active) in experiment [3], 158 µM (active) in experiment [4], 27 µM (active) in experiment [6] and 41.8 µM (active) in experiment [8].

Consider `Nc1ccc(Nc2ccccc2)cc1`, for which the molecule was classed as inactive in experiment [1], in experiment [2], in experiment [4], in experiment [5], in experiment [6] and in experiment [7]. Moreover, the call in experiment [8], in [9] and in [10] was inactive. For the same molecule, the concentration at half-maximal activity (AC50) in experiment [3] is 36.7 µM (active).

As to `O=c1n(CC2CO2)c(=O)n(CC2CO2)c(=O)n1CC1CO1` (stereo not drawn), the AC50 in experiment [2] was 75.7 µM (active); in experiment [6] it was 4.4 µM (active). The molecule was called inactive in [3], in experiment [4], in [5], in [7], in experiment [8] and in [9]. In [10], the call was inactive.

Turning to `Cn1c(=O)c2c(ncn2C)n(C)c1=O`, the call in [1], in experiment [2], in [3], in experiment [4], in [5] and in [6] was inactive. Further, the result in experiment [7], in [8], in experiment [9] and in experiment [10] was inactive.

Consider `COc1ccc(/C=C/S(=O)(=O)NC(=O)c2ccc(C)cc2Cl)cc1`, for which the result in [2], in experiment [3], in experiment [4], in experiment [5], in experiment [6] and in [7] was inactive. Also, the outcome in experiment [8], in experiment [9] and in experiment [10] was inactive.

Take `CC[C@H](C)C(=O)O[C@H]1C[C@@H](C)C=C2C=C[C@H](C)[C@H](CC[C@@H]3C[C@@H](O)CC(=O)O3)[C@H]21`: the molecule was classed as inactive in experiment [1], in experiment [2], in experiment [3], in experiment [5], in experiment [6] and in [7]. Further, the outcome in experiment [8] and in experiment [10] was inactive. In experiment [4], the AC50 was 52.4 µM (active).

For the molecule `CCCCCCCCCCCCc1ccccc1`, the molecule was classed as inactive in [1], in [2], in experiment [3], in [4], in experiment [5] and in experiment [6]. Also, the molecule was called inactive in experiment [7], in experiment [8], in experiment [9] and in experiment [10].

On to `CC(C)CCO`, for which the molecule was classed as inactive in experiment [1], in experiment [2], in experiment [3], in [4], in [5] and in [6]. In addition, the outcome in experiment [7], in experiment [8], in experiment [9] and in experiment [10] was inactive.

As to `CN(C)c1ccc(Cc2ccc(N(C)C)cc2)cc1`, the outcome in [2], in experiment [4], in experiment [5], in experiment [7], in experiment [9] and in experiment [10] was inactive. Further, the AC50 is 70.4 µM (active) in experiment [3], 65 µM (active) in experiment [6] and 61.9 µM (active) in experiment [8].

The record behind these values is PubChem BioAssay (EPA / NIEHS).
